Test results taken from PubChem BioAssay (NCI).
The panel holds about 79,000 compounds, 15% with a hit somewhere; the sample as a whole holds those more often. The source made the active and inactive calls. Cut-off read from the data, not from the text of the source: active = growth inhibition above about 70%; inactive = the rest. Where a SMILES comes first, the peptide text is derived from it. [ ]: non-standard residue; d: D form. ξ: configuration not given here. ξD = NC(CC(=O)O)C(=O)O

assay: NCI Yeast Anticancer Drug Screen. Data for the bub3 strain (AID 167); conditions: S. cerevisiae bub3 mutant strain, at 50.0 µM (retest, dose inferred, filed as 5.0), hits give high values
Procedure, shortened: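 Growth of a checkpoint-deficient yeast mutant is measured after compound exposure. Values represent inhibition relative to vehicle.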

SMILES | growth inhibition
COC(=O)c1nc(=S)[nH]c(C(=O)OC)c1C(=O)c1ccc(Cl)c(Cl)c1 | 98% (active)
NC(=Nc1nc(-c2ccccn2)cc2ccccc12)c1ccccn1 | 77% (active)
Cc1nc(Sc2nc3ccc([N+](=O)[O-])cc3s2)sc1C | 88% (active)
NC(=S)Nc1ccc2c(c1)Cc1ccccc1-2 | 58% (inactive)
CN(C)CCN(C)CC(C)(C)C(=O)/C=C/c1ccc(Cl)c(Cl)c1 | 99% (active)
CCCCCCCCCCCCCCCc1ccc(C(=O)C[n+]2ccccc2)cc1 | 98% (active)
O=C(CCl)N(c1ccccc1)c1ccccc1 | 63% (inactive)
CCOC(=O)C1=C(C(=O)c2ccccc2)C(c2cccc([N+](=O)[O-])c2)C(C(=O)c2ccccc2)=C(C(=O)OCC)N1 | 63% (inactive)
CCN1CCCC(Nc2cc(C)nc(/N=C(/N)Nc3ccc(Cl)c(Cl)c3)n2)C1 (stereo not drawn) | 96% (active)
CCc1cnc2ccccc2c1/C=C/c1ccc(N(C)C)cc1 | 97% (active)
O=[N+]([O-])c1ccc2c(c1)Cc1ccccc1-2 | -59% (inactive)
Fc1ccc(NCCS)cc1 | 93% (active)
CCCCC(C=O)(C=C=C(C)C)CC (stereo not drawn) | 2% (inactive)
CN(C)c1ccc(/C=C/c2cc[n+](C)c(/C=C/c3ccc(N(C)C)cc3)c2)cc1 | 95% (active)
COc1cc([C@@H]2c3cc4c(cc3[C@H](OC3OC5COC(c6ccccc6)OC5C(O)C3O)[C@H]3COC(=O)[C@H]23)OCO4)cc(OC)c1OC (stereo partly drawn) | 82% (active)
OC(c1cc(-c2ccc(Cl)cc2)nc2c(Cl)cccc12)C1CCCCN1 (stereo not drawn) | 93% (active)
CSc1nc(C)c(C(=O)CCN2CCN(c3ccccn3)CC2)s1 | 100% (active)
Cc1cc(C(=O)c2ccc(Cl)cc2)ccc1O | 0% (inactive)
O=C(c1ccccc1)C(Br)C(Br)c1ccccc1 (stereo not drawn) | 97% (active)
CCCCCCN(CCCCCC)CCCNc1nccc2ccccc12 | 72% (active)

SMILES | growth inhibition
CCCCCCCCCCCC[S+](C)CC(=O)[O-] (stereo not drawn) | 89% (active)
COC(=O)C(=[N+]=[N-])C(=O)c1ccc([N+](=O)[O-])o1 | 99% (active)
Cc1c(O)ccc(SC#N)c1C | 84% (active)
Oc1c(Cl)cc(Cl)cc1C(c1cc(Cl)cc(Cl)c1O)C(Cl)(Cl)Cl | 99% (active)
CCCCCCCCCCCCNCCCc1ccccc1 | 99% (active)
Nc1ccc(C(=O)/C=C/c2ccccc2)cc1 | 81% (active)
NCC(=O)NC(CC(=O)O)C(=O)O (stereo not drawn) (H-Gly-[ξD]-OH) | 9% (inactive)
CN(C)c1ccc(C(=C2C=CC(=[N+](C)C)C=C2)c2ccc(N(C)C)cc2)cc1 | 91% (active)
O=C1c2ccccc2Cc2cccc(Cl)c21 | 19% (inactive)
O=C/C=C/c1ccc([N+](=O)[O-])cc1 | 99% (active)
O=C1c2ccccc2C(=O)c2c(O)c(Cl)cc(O)c21 | 38% (inactive)
CN1CSC(=S)N(Cc2ccccc2)C1 | 90% (active)
CC(O)C(O)C(O)C(O)C(O)C(=O)NNc1ccccc1 (stereo not drawn) | 91% (active)
Cn1c(COC(=O)NC2CCCCC2)c(COC(=O)NC2CCCCC2)c2ccc3cc(Cl)c(Cl)cc3c21 | 30% (inactive)
NC(=S)N/N=C\c1nccc2c(N)cccc12 | 85% (active)
Oc1cc(Cl)ccc1Cc1ccc(Cl)cc1O | 100% (active)
CCCCCCCCCCCC(=O)OC(C)C(=O)NCCCC (stereo not drawn) | 9% (inactive)
CCC(=O)c1cc([N+](=O)[O-])c(Br)s1 | 99% (active)
OC(Cc1cc(CC(O)(C(F)(F)F)C(F)(F)F)nc(CC(O)(C(F)(F)F)C(F)(F)F)c1)(C(F)(F)F)C(F)(F)F | 100% (active)

same assay, conditions: S. cerevisiae bub3 mutant strain, at 50.0 µM, hits give high values

SMILES | growth inhibition
COC(=O)c1nc(=S)[nH]c(C(=O)OC)c1C(=O)c1ccc(Cl)c(Cl)c1 | 98.2% (active)
NC(=Nc1nc(-c2ccccn2)cc2ccccc12)c1ccccn1 | 71.3% (active)
Cc1nc(Sc2nc3ccc([N+](=O)[O-])cc3s2)sc1C | 57.3% (inactive)
NC(=S)Nc1ccc2c(c1)Cc1ccccc1-2 | 47% (inactive)
CN(C)CCN(C)CC(C)(C)C(=O)/C=C/c1ccc(Cl)c(Cl)c1 | 92.5% (active)
CCCCCCCCCCCCCCCc1ccc(C(=O)C[n+]2ccccc2)cc1 | 85.2% (active)
O=C(CCl)N(c1ccccc1)c1ccccc1 | 86.5% (active)
CCOC(=O)C1=C(C(=O)c2ccccc2)C(c2cccc([N+](=O)[O-])c2)C(C(=O)c2ccccc2)=C(C(=O)OCC)N1 | 38.5% (inactive)
CCN1CCCC(Nc2cc(C)nc(/N=C(/N)Nc3ccc(Cl)c(Cl)c3)n2)C1 (stereo not drawn) | 83.6% (active)
CCc1cnc2ccccc2c1/C=C/c1ccc(N(C)C)cc1 | 96.8% (active)
O=[N+]([O-])c1ccc2c(c1)Cc1ccccc1-2 | -17.2% (inactive)
Fc1ccc(NCCS)cc1 | 86.9% (active)
CCCCC(C=O)(C=C=C(C)C)CC (stereo not drawn) | 66.3% (inactive)
CN(C)c1ccc(/C=C/c2cc[n+](C)c(/C=C/c3ccc(N(C)C)cc3)c2)cc1 | 91.8% (active)
COc1cc([C@@H]2c3cc4c(cc3[C@H](OC3OC5COC(c6ccccc6)OC5C(O)C3O)[C@H]3COC(=O)[C@H]23)OCO4)cc(OC)c1OC (stereo partly drawn) | 77.5% (active)
OC(c1cc(-c2ccc(Cl)cc2)nc2c(Cl)cccc12)C1CCCCN1 (stereo not drawn) | 99.5% (active)
CSc1nc(C)c(C(=O)CCN2CCN(c3ccccn3)CC2)s1 | 79.5% (active)
Cc1cc(C(=O)c2ccc(Cl)cc2)ccc1O | 24.8% (inactive)
O=C(c1ccccc1)C(Br)C(Br)c1ccccc1 (stereo not drawn) | 98.8% (active)
CCCCCCN(CCCCCC)CCCNc1nccc2ccccc12 | 84% (active)

SMILES | growth inhibition
CCCCCCCCCCCC[S+](C)CC(=O)[O-] (stereo not drawn) | 27.9% (inactive)
COC(=O)C(=[N+]=[N-])C(=O)c1ccc([N+](=O)[O-])o1 | 48.5% (inactive)
Cc1c(O)ccc(SC#N)c1C | 87.5% (active)
Oc1c(Cl)cc(Cl)cc1C(c1cc(Cl)cc(Cl)c1O)C(Cl)(Cl)Cl | 99.2% (active)
CCCCCCCCCCCCNCCCc1ccccc1 | 98% (active)
Nc1ccc(C(=O)/C=C/c2ccccc2)cc1 | 94.5% (active)
NCC(=O)NC(CC(=O)O)C(=O)O (stereo not drawn) (H-Gly-[ξD]-OH) | 8.05% (inactive)
CN(C)c1ccc(C(=C2C=CC(=[N+](C)C)C=C2)c2ccc(N(C)C)cc2)cc1 | 94.8% (active)
O=C1c2ccccc2Cc2cccc(Cl)c21 | 13.8% (inactive)
O=C/C=C/c1ccc([N+](=O)[O-])cc1 | 95.3% (active)
O=C1c2ccccc2C(=O)c2c(O)c(Cl)cc(O)c21 | -2.2% (inactive)
CN1CSC(=S)N(Cc2ccccc2)C1 | 88.3% (active)
CC(O)C(O)C(O)C(O)C(O)C(=O)NNc1ccccc1 (stereo not drawn) | 75.6% (active)
Cn1c(COC(=O)NC2CCCCC2)c(COC(=O)NC2CCCCC2)c2ccc3cc(Cl)c(Cl)cc3c21 | 72.7% (active)
NC(=S)N/N=C\c1nccc2c(N)cccc12 | 74.8% (active)
Oc1cc(Cl)ccc1Cc1ccc(Cl)cc1O | 99.6% (active)
CCCCCCCCCCCC(=O)OC(C)C(=O)NCCCC (stereo not drawn) | -5.95% (inactive)
CCC(=O)c1cc([N+](=O)[O-])c(Br)s1 | 99.5% (active)
OC(Cc1cc(CC(O)(C(F)(F)F)C(F)(F)F)nc(CC(O)(C(F)(F)F)C(F)(F)F)c1)(C(F)(F)F)C(F)(F)F | 99.3% (active)
